The results in this text go back to PubChem BioAssay (NCI).

About 83,000 compounds went through this panel and 20% of them were active in at least one assay; those are over-represented in the sample as a whole.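 Activity criterion: percent growth below 10, measured after cells in 96-well plates were exposed to a single compound concentration for 48 hours.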 Values without a mark were called inactive. Active and inactive are the calls of the source.

For one experiment, the system named is DU-145 prostate. Kind of experiment: NCI-60 one-dose screen, 48 h (100 = growth as untreated, 0 = no growth, -100 = all killed). Particulars: 10 µM unless noted.
On to `Cc1sc2c(c1C)C(c1ccc(Cl)cc1)=N[C@@H](CC(=O)NCCCCCNC(=O)COc1ccc(C3CCC(=O)NC3=O)cc1)c1nnc(C)n1-2` (stereo partly drawn), for which the growth is 88.5%. On the same count and under the same terms, the same measure for `N/C(=N\c1nc2ccccc2s1)NC(=O)Nc1ccc(Cl)cc1Cl`: -74.2% (active). Same read-out and setting: for `CC1=C(C#N)C2=NNCC(c3ccccc3)=NN2C(c2ccccc2)=C1` the value was 111%.

The test system of a further experiment is K-562 leukemia. Described as above. Particulars: 10 µM unless noted.
As to `CCCSc1nc(Nc2ccc(S(N)(=O)=O)cc2)c(C#N)c(-c2ccc(Cl)cc2)n1`, the growth was 7.3% (active). The same measure, in the same setting: the same measure for `CCCCSc1nc(Nc2ccc(S(N)(=O)=O)cc2)c(C#N)c(-c2ccc(Cl)cc2)n1`: 5.58% (active); for `Cn1cc(-c2cc3nc(-c4cn(C)c5ncccc45)cc(N)n3n2)c2ccccc21`: -34.9% (active); for `Cc1ccc(C2=NN(c3nc(-c4cc5ccccc5oc4=O)cs3)C(c3ccc(C)cc3)C2)cc1` (stereo not drawn): 101%.

With `Cc1ccc2c(c1)nc(-c1ccccc1)n2CC(=O)N=Nc1c(O)[nH]c2ccc(Br)cc12`, the growth is -7.04% (active). Regarding `O=C(Cn1nc(-c2ccccc2)ccc1=O)N/N=C/c1ccc(N2CCOCC2)cc1`, the growth is 88.9%. The same measure, in the same setting: the same measure for `O=C(NN1C(=O)/C(=C/C=C/c2ccc([N+](=O)[O-])o2)SC1=S)c1ccc(Cl)cc1`: 3.88% (active); for `CCCCSc1nc(Nc2ccc(S(N)(=O)=O)cc2)c(C#N)c(-c2cc(OC)c(OC)c(OC)c2)n1`: 3.62% (active); for `COc1cc2c3c(n(CCCN4CCC[C@@H]4CO)c(=O)c2cc1OC)-c1cc2c(cc1C3=O)OCO2`: 2.24% (active).

On to `Cn1cc(-c2cc(N)n3nc(-c4cn(C)c5ncc(Br)cc45)cc3n2)c2cc(Br)cnc21`, for which the growth was -41.6% (active).
